Rows were chosen to be rich in hits. Some 2.3% of all compounds tested hit in one or more screens of this group.
Tau FP inhib: inhibitors of human tau fibril formation | P10636 | K18 P301L tau heparin fibrillization, Alexa594 FP, 6 h | Potency, µM (highest dose often 57.7 µM), hits mostly inhibitors | 280,000 tested, 0.39% active; further: nearly all actives have a fitted effect of over 55% in size
Target sequence (P10636 561-689 P618L limits assumed): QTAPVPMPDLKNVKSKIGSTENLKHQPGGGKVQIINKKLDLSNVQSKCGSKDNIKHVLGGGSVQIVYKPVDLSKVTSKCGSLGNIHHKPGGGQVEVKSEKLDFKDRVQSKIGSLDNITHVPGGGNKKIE
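Compound effects on tau fibrillization are measured by Alexa 594 fluorescence polarization (ex 555, em 632 nm). K18 P301L tau is used at 15 uM with 0.24 uM labeled tracer, and 20 uM heparin induces aggregation over 6 hr at 37 C.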
Tau fluor cs: counter-screen for tau fibril formation inhibitors; AID 1463; 280,000 tested, 0.93% active; Potency, µM (top dose mostly 57.7 µM); tau K18 P301L Alexa594 fluorescence, heparin fibrillization; further: nearly all actives have a fitted effect of over 55% in size
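Human K18 P301L tau (15 uM unlabeled plus 0.24 uM Alexa 594-labeled, final) in 100 mM sodium acetate pH 7 was mixed with compound and 20 uM heparin and incubated 6 hr at 37 C.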
FBPA coupling cs: inhibits coupling enzyme system, counter-screen for aldolase hits; coupling enzyme system counterscreen, AmpLite Red fluorescence; activity change, negative = inhibition, % at 58.2 µM, hits read low; 290,000 tested, 0.67% active; AID 2472; in the data active means activity change below about -30%
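Final compound at 57.5 uM, incubated 10 min at RT with coupling enzyme reagent (glyceraldehyde-3-phosphate), then 20 min with substrate and AmpLite Red detection. Fluorescence read at 525/598 nm; tests interference with the coupling assay, not aldolase inhibition.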
Tau ThT inhib: inhibitors of human tau fibril formation, thioflavin T binding. Potency, µM (series often up to 57.4 µM), hits mostly inhibitors. 270,000 tested, 2.1% active. recombinant tau K18 P301L (four-repeat tau fragment), heparin-induced fibrillization, ThT fluorescence. AID 1460; further: nearly all actives have a fitted effect of over 55% in size
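Heparin-induced (20 uM) aggregation of recombinant human K18 P301L tau, 15 uM unlabeled with 0.24 uM labeled, pH 7 acetate buffer, 6 hr at 37 C with compound. Fibrils quantified by 30 uM ThT fluorescence after 1 hr ambient incubation.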
USP1-UAF1 inh: blocks the human USP1/UAF1 deubiquitinase complex; Potency, µM (titrated, usually from 57.1 µM), actives largely listed as inhibitors; O94782; recombinant USP1/UAF1, Ub-Rhodamine cleavage fluorescence; AID 743255; 390,000 tested, 0.23% active; further: nearly all actives have a fitted effect of over 60% in size
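USP1/UAF1 complex at 1 nM was preincubated with compound for 15 min at room temperature, then Ub-Rho substrate (150nM final) was added. Fluorescence (480/540 nm) was read kinetically, 6 reads every 60 seconds.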
Hits are given with their value; – = inactive; ? = inconclusive; · = not tested or not shown; ! = a repeat was not active; [ ] = dose if it differs, or a comment. Unless noted, the call rests on the fitted dose curve; in most records, active means well fitted curve in the direction sought with a large enough effect; inconclusive means small, poorly fitted or top-dose-only effect, or another doubt; inactive means no such curve, though single readings can be large; an effect the other way counts as inactive or inconclusive.

SMILES	Tau FP inhib	Tau fluor cs	FBPA coupling cs	Tau ThT inhib	USP1-UAF1 inh
N#Cc1ccc(/C=C\c2nccc3c2[nH]c2ccccc23)cc1	?	?	–	?	22µM
COc1ccc(N2CCN(S(=O)(=O)c3ccc4c(c3)C(C(C)C)C(=O)N4)CC2)cc1 (centres undefined)	–	?	·	–	?
N#Cc1cccc(NC(=O)COC(=O)c2ccc[n+]([O-])c2)c1	·	·	·	·	–
O=C(/C=C/c1ccccc1)NC(=O)c1ccccc1O	–	?	–	?	–
CCOc1ccc(-c2cccc(NS(=O)(=O)c3ccc(Cl)s3)c2)nn1	–	?	·	–	–
CN(C)c1ccc(/C=N\NC(=S)SCN2C(=O)C3CCC(C)(C2=O)C3(C)C)cc1 (centres undefined)	–	12.6µM[quencher]	–	8.91µM	–
CCCN1C(=O)/C(=C\C=C2/C=CN(CC)c3ccccc32)SC1=S	–	–	–	–	?
COc1ccccc1C(=O)COC(=O)CN1C(=O)C2CC=CCC2C1=O (centres undefined)	·	·	·	·	–
O=C(NCc1nc2ccccc2[nH]1)c1ccc(S(=O)(=O)N2CCOCC2)cc1	–	–	–	–	–
Cc1ccc(S(=O)(=O)N2CCCc3cc(NS(=O)(=O)c4cc(F)ccc4F)ccc32)cc1	–	?	·	–	–
COC(=O)CCC(=O)OC1(C)C(=O)C2=CN(CC(C)C)C(c3ccc(OC)cc3)=CC2=C(Br)C1=O (centres undefined)	8.9µM!	–[11.6 µM]	-40!	10µM!	·
CCn1c2ccccc2c2cc(NC(=O)c3coc(=O)c(Br)c3)ccc21	–	?	–	–	·
CCC1CCCCN1C(=O)Cn1c(=O)n(CC2CCC(C(=O)NC)CC2)c(=O)c2sccc21 (centres undefined)	–	–	·	–	–
COC(=O)C1CN(C(=O)COc2ccc(Cl)cc2C)c2ccccc2O1 (centres undefined)	·	·	–	·	–
COc1cc2c3nnc(-c4ccc(F)cc4)c-3cn(Cc3cccc(C)c3)c2cc1OC	–	–	–	?	32µM
O=C(Nc1ccc(F)cc1F)Nc1csc2ccccc12	–	11.2µM[quencher]	–	?	–
COc1cccc(Cn2c(=O)cc(C)c3c(C)nn(-c4ccc(C)cc4)c32)c1	–	–	·	–	–
CCc1c2c(nc3cccc(SC)c13)COC2	–	–	–	?	·
O=S(=O)(/N=C(\Sc1ccc(Cl)cc1)c1ccccc1)c1ccccc1	?	–	–	35µM	–
COc1ccc(NC(=O)Cn2cc(S(=O)(=O)Cc3ccc(F)cc3)c3ccccc32)cc1OC	–	?	·	–	–
COc1ccccc1NC(=O)N1CCOc2ccccc21	–	12.6µM[quencher]	·	?	–
COC(=O)c1ccc2c(c1)C(C)(C)C(/C=C/c1ccccc1O)=[N+]2C	?	25.1µM[fluorescent]	–	10µM	–
CC(=O)C1=C(C)OC2(O)c3ccccc3C(=O)C12O (centres undefined)	?	–	–	2.2µM	8.9µM
CC(=O)OC[C@@]12C(=O)[C@@H](O)[C@@H](C)[C@]3(C[C@@H](c4ccoc4)O[C@@H]3OC(C)=O)[C@H]1CCC[C@]21CO1	–	–	–	–	·
CCOC(=O)c1ccc(NC(=O)c2nc[nH]c2C(=O)N[C@@H](C)C(=O)OC(C)(C)C)cc1	?	?	–	–	–
SMILES	Tau FP inhib	Tau fluor cs	FBPA coupling cs	Tau ThT inhib	USP1-UAF1 inh
O=c1ccsc2ccccc12	·	·	·	·	–
Cc1ccc(CN(C)C(=O)CN2C(=O)NC3(CCCc4ccccc43)C2=O)c(C)c1 (centres undefined)	·	·	·	·	–
COC(=O)[C@@H]1CC[C@H](C)[C@@H](c2ccc(C)cc2)N1C(=O)c1ccc(/C=N\O[C@@H](C)c2cc(-c3c(C)cc(C)cc3C)no2)cc1	–[11.6 µM]	–[11.6 µM]	–	–[11.5 µM]	·
COc1ccc2c(c1O)C(=O)c1ccccc1C2=O	–	–	–	?	·
O=C(O)c1cccc(NS(=O)(=O)c2ccc3c(c2)C(=O)c2ccccc2C3=O)c1	–	–	–	?	–
CCOC(=O)CC1=NN(c2ccccc2)C(=O)/C1=C\c1ccc(N(C)C)cc1	–	?	–	25µM	–
COc1cc(/C=N\Nc2nc3ccccc3[nH]2)cc(OC)c1OC	–	–	–	?	–
Cc1cc(C)c2c(c1)/C(=C/C(=O)c1ccc(Br)s1)C(=O)N2	–	20µM[quencher]	–	28.2µM	–
N#CC(c1ccc(Cl)cc1)N1CCOCC1 (centres undefined)	–	–	–	–	–
COc1ccc(/C=C\c2onc(C)c2S(=O)(=O)N2CCC(C(=O)Nc3cccc(Cl)c3)CC2)cc1	14µM	–	·	–	–
